Assay outcomes as filed in PubChem.
HepG2 tox: qHTS for Inhibitors of TGF-b: Cytotox Counterscreen; HepG2 CAGA-GFP viability, ATP luminescence, 18 h; Potency, µM (titrated, usually from 46.1 µM), for inactives: top-dose activity change, negative = cytotoxicity, usual class: cytotoxic; 410,000 compounds, 0.76% hits; also: potency is read from the fitted curve at half-maximal effect
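CellTiter-Glo luminescence gave cytotoxicity after 18 hours at 37 degrees C. The cells were HepG2 CAGA-GFP in 1% FBS DMEM, stimulated with 500 pg/mL TGF-beta after compound addition. %Activity was normalised to no-cell wells (complete cell-killing) and DMSO (no toxicity), and curves were fitted and classified.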
TGFb SMAD3 inh: qHTS for Inhibitors of TGF-b | HepG2 CAGA-GFP TGF-b/SMAD3 reporter, GFP fluorescence, 18 h; TGF-beta stimulated, 500 pg/mL final | Potency, µM (titrated, usually from 46.1 µM), for inactives: at the highest dose activity, negative = inhibition, actives largely listed as inhibitors | 410,000 compounds, 1.2% hits; also: potency is read from the fitted curve at half-maximal effect; % is scaled to controls: 0 for no effect and ±100 for the full control effect; nearly all actives have a fitted effect of over 65% in size
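TGF-beta reporter screen: HEPG2 CAGA-GFP, 1% FBS, 500 pg/mL TGF-beta final, 18 h; per-cell GFP summed per well; curves fitted and categorized by class.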
HT1080 IDH1KD tx: qHTS for induction of synthetic lethality in tumor cells producing 2HG: qHTS for the HT-1080-IDH1KD cell line; HT-1080 IDH1 knockdown viability, ATP luminescence, 48 h; Potency, µM (highest dose often 46.1 µM), for the others: top-dose activity, negative = toxicity, actives largely listed as cytotoxic; 360,000 compounds, 2% hits;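 also: potency is read from the fitted curve at half-maximal effect; 0% = DMSO wells and -100% = cell-free medium wells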
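Knockdown cells (IDH1KD HT-1080) received compounds 2 h after plating at 750 cells/well and were kept 48 h at 37 °C in 5% FBS RPMI. A CellTiter-Glo luminescence read gave % activity for curve fitting.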
Giardia killer: Small Molecules that selectively kill Giardia lamblia: qHTS; Giardia lamblia trophozoite viability; activity change, % at 7.66 µM, hits read low; 340,000 compounds, 0.15% hits; AID 540267, 2011; in the data active = activity change below about -80%; inconclusive = between about -30% and that limit;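 also: parasites exposed to compound for two days anaerobically before the ATP read; % is scaled to controls: 0 for no effect and ±100 for the full control effect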
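Giardia trophozoites, 100 cells per well, were exposed to compounds for 48 hrs at 37 deg C under anaerobic conditions; viability was then read as ATP content by bioluminescence after 15-30 min at room temperature.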
HT1080-NT tox: qHTS for induction of synthetic lethality in tumor cells producing 2HG: qHTS for the HT-1080-NT fibrosarcoma cell line. 360,000 compounds, 1.6% hits. HT-1080-NT fibrosarcoma viability, CellTiter-Glo ATP luminescence, 48 h. Potency, µM (doses to about 46.1 µM), without a hit: top-dose activity, negative = less viability, usual class: cytotoxic;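 also: NT is the 2HG producing partner of a matched IDH1 knockdown line; potency is read from the fitted curve at half-maximal effect; 0% = DMSO-treated cells and -100% = media-only wells without cells; nearly all actives have a fitted effect of over 55% in size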
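Fibrosarcoma NT cells, 750 per well in 5% FBS RPMI, were exposed to compound for 48 hours. Viability: CellTiter-Glo luminescence.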
IL-1B inflam inh: qHTS for Inhibitors of Inflammasome Signaling: IL-1-beta AlphaLISA Primary Screen | THP-1 LPS/ATP IL-1B secretion, AlphaLISA, 16 h; stronger effect = lower value | 360,000 compounds, 4.7% hits | activity change, % at 57.5 µM; in the data active = activity change below about -50%; inconclusive = mostly about -30% to -49%; also: % is scaled to controls: 0 for no effect and ±100 for the full control effect
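THP-1 cells pretreated 1 hr with compounds (up to 57.5 uM final), then stimulated with LPS (250 ng/mL final) plus ATP (1.25 mM final); secreted IL-1B measured by AlphaLISA after 16 hr, decreased signal indicating inhibition.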
Active calls of the source: *; ? = inconclusive; nt = not tested or not shown; ! = not active in a repeat; [ ] = another dose, or the depositor's remark. Hits are enriched below; roughly 6.5% of the tested compounds scored in any of these assays. Unless noted, calls follow the shape of the dose curve; as a rule, active = well fitted curve in the direction sought with a large enough effect; inconclusive = small, poorly fitted or top-dose-only effect, or another doubt; inactive = no such curve, though single readings can be large; an effect the other way counts as inactive or inconclusive.

SMILES | HepG2 tox | TGFb SMAD3 inh | HT1080 IDH1KD tx | Giardia killer | HT1080-NT tox | IL-1B inflam inh
CCN(CC)CCNC(=O)C(=O)Nc1cc2c3c(c1)CCC(=O)N3CCC2 | -1% | -25% | 4% | 5 | 9% | -62*
COCCCNC(=O)c1c(N)n(/N=C/c2cccnc2)c2nc3ccccc3nc12 | 1% | 3% | 16% | 7 | 8% | ?
Cc1ccc(-c2nc(CCN3C(=O)c4ccccc4C3=O)cs2)cc1 | -16% | 41% | 10µM* | -20 | ? | -4
O=C(CCCOc1ccccc1)N1CCN(c2ccccc2)CC1 | -5% | 0% | 0% | -16 | -7% | -20
O=C(NC(=S)Nc1ccc(S(=O)(=O)Nc2nccs2)cc1)c1cccnc1 | 5% | 0% | 19% | 12 | -1% | 44
Cc1cc(C)n(-c2nc(Nc3ccccc3)nc(-n3nc(C)cc3C)n2)n1 | -31% | 1% | 6% | -1 | 10% | -2
Cc1cc(N2CCC(C)CC2)nc2ccc(N3C(=O)CCC3=O)cc12 | -12% | -15% | 2% | -1 | -2% | 11
CCn1c(SCc2ccc(C#N)cc2)nnc1-c1cccc(Cl)c1 | -5% | -3% | 5%[9.24 µM] | -2 | -5% | -73*
CCN1CCN(CCNC(=O)c2ccc3c(c2)N(Cc2ccc(F)cc2)C(=O)/C(=C/c2ccccc2)S3)CC1 | -185% | ? | 5.2µM* | -12 | 6.5µM* | -102*
O=C(CN(C1CCCCC1)C1CCCCC1)N1CCc2ccccc2C1 | -22% | ? | ? | -10 | ? | -99*
COc1cc2[nH]c(C(=O)Nc3ccc4c(c3)OCCO4)cc2c(OC)c1OC | -21% | -4% | -26% | 3 | -29% | -91*
CCCCCCSc1cc(-c2nc3ccc(C)cn3c2NCCCC)ccc1OC | -57% | ? | -6% | 4 | -8% | -72*
CN(C)CCCN(C(=O)c1ccc(S(=O)(=O)N2CCCCCC2)cc1)c1nc2c(F)cc(F)cc2s1 | 0% | -15% | -3% | -1 | -7% | -86*
COc1ccc(OCC(O)CN(C2CCCCC2)C2CCCCC2)cc1 (configuration not stated) | -35% | -15% | -5% | -11 | -13% | -3
CCCCC[n+]1ccn(-c2nc3ccccc3nc2[N-]S(=O)(=O)c2ccc(C)cc2)c1 | -5% | 3% | 5% | 1 | 3% | 5
O=C(N/N=C/c1c(O)n(Cc2ccccc2)c(=O)c2ccccc12)c1cccnc1 | -40% | 0% | 15µM* | 6 | 13µM* | 111
Cc1ccc(C#N)c(SCCN2CCCCC2)n1 | -25% | 0% | 11% | -15 | 9% | -10
COc1cc(C(=O)N/N=C(\C)c2ccc3c(c2)OCO3)cc(OC)c1OC | -1% | ? | 3.7µM* | 6 | 2.1µM* | 83
Cc1noc(C)c1CSc1nc2ccccc2c(=O)n1-c1ccccc1 | 1% | 11% | 9.2µM* | -12 | ? | -6
O=C(Nc1cccc(O)c1)c1noc2c1CCc1ccccc1-2 | -81% | ? | -28% | ? | -26% | -83*
COC(=O)/C=C/C(=O)Nc1cccnc1 | -56% | 0% | -2% | -8 | -2% | -5
O=C(NCc1cccnc1)C1Cc2c(-c3ccc(Cl)cc3)ccnc2O1 (configuration not stated) | -13% | 13% | 18µM* | nt | 5.8µM* | -27
CN1CCC(NC(=O)c2cccc(Oc3ccccc3)c2)CC1 | 2% | 6% | 0% | -23 | 3% | -5
O=C(O)c1cccc(CN2C(=O)S/C(=C/c3ccccc3[N+](=O)[O-])C2=O)c1 | -18% | -46% | ? | ? | -28% | -82*
CCCCCCCCCCCCCCCC(=O)OC(CC(=O)O)C[N+](C)(C)C (configuration not stated) | -1% | -2% | ? | 15 | 9.2µM* | 0
SMILES | HepG2 tox | TGFb SMAD3 inh | HT1080 IDH1KD tx | Giardia killer | HT1080-NT tox | IL-1B inflam inh
CCCC(C)Sc1nc2c([nH]1)c(=S)n(C)c(=O)n2C (configuration not stated) | -32% | ? | -10% | -22 | -6% | -102*
O=c1cc(-c2ccccc2)c2ccccc2[nH]1 | -26% | -4% | -22% | -6 | -7% | 62
CCOC(=O)C(C(=O)OCC)C1N=C(N)N=C2Oc3ccccc3N21 (configuration not stated) | -40% | ? | 10µM* | 10 | ? | -4
Cc1ccc2nc(SC(C)C(=O)Nc3cccc([N+](=O)[O-])c3)[nH]c2c1 (configuration not stated) | -41% | ? | -8% | -3 | -6% | -73*
Cc1ccc(S(=O)(=O)Nc2cc(Cl)c(O)c3ncccc23)cc1 | 2.8µM* | 6.3µM* | ? | -7 | -23% | 50
Cc1cccc(C(=O)NCCC(=O)Nc2ccc(F)c([N+](=O)[O-])c2)c1 | -9% | -29% | -5% | -22 | -5% | -64*
Cc1ccccc1NC(=O)CSc1nc(-c2ccccc2)cn1-c1ccccc1F | -1% | 11µM* | nt | nt | nt | nt
CC(C)(C)C(c1nc2ccccc2[nH]1)n1c(-c2ccco2)nc2ccccc21 (configuration not stated) | nt | nt | 5% | nt | 9% | 4
O=C(NCC1CCCN(Cc2ccc3nonc3c2)C1)c1cccc(C(F)(F)F)c1 (configuration not stated) | -20% | -12% | 1% | -2 | -3% | -59*
COC(=O)COc1cccc2c(=O)n(CC(=O)NCc3ccc(F)cc3)ccc12 | -58% | -24% | 3.7µM* | -18 | ? | -13
O=C(c1cc(=O)c2ccccc2o1)N(Cc1ccccc1)C1CCS(=O)(=O)C1 (configuration not stated) | 8% | 8% | 28% | -14 | 16% | -4
NC(=S)N/N=C1/CCSc2ccc3ccccc3c21 | -20% | ? | ? | 7 | 26µM* | -95*
NC(=O)c1nsc(C(=O)N(c2ccc3c(c2)OCCO3)C(C(=O)NCC2CCCO2)c2ccc(F)cc2)c1N (configuration not stated) | -16% | 2% | 3% | -16 | 0% | -23
Cc1cc(Cl)c(OCCCn2ccnc2)c(Br)c1 | -38% | ? | -19% | -20 | -14% | -72*
CCCNC(=O)C1(C)CCN(Cc2cc3ccccc3o2)C1 (configuration not stated) | -27% | -12% | 13% | nt | 9% | 31
